High-throughput results from PubChem BioAssay.
In the library only some 3.3% were active in any assay of this set; here they are far more common.
TLR4-MyD88 BLA: inhibitors of human TLR4-MyD88 binding. O00206+Q99836. HeLa CL3-4 TLR4/MyD88 BLA complementation, FRET ratio. inhibition, % at 8.4 µM. hit rate 0.18% among 200,000; in the data active means inhibition above about 25%;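 further: 0% = vehicle and 100% = reference inhibitor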
PRMT1 inh: PRMT1 (human) inhibition, primary screen; inhibition, % at 2.79 µM; hit rate 1.3% among 370,000; AID 652257; recombinant PRMT1, activity-based probe fluorescence polarization;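 active means inhibition above about 21% made by adding two undisclosed values, limit read from the data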
NOD2 RIPK2 PPI: blocks binding of human NOD2 to RIPK2; O43353; CHO BLA complementation NOD2-RIPK2, CCF4 ratio; inhibition, % at 4.98 µM; hit rate 0.38% among 360,000; AID 624267; in the data active means inhibition above about 21%;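 further: 0% = vehicle only and 100% = reference blocker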
ABHD5-PLIN5 inh: ABHD5-PLIN5 protein interaction inhibition. inhibition, % at 4 µM. AID 602281. Split G. princeps luciferase complementation, luminescence, 4 h. hit rate 0.78% among 360,000. Q00G26+Q8WTS1;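 active means inhibition above the mean inhibition across every tested compound plus 3 SD, cut at about 22% in these data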;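 further: 0% = DMSO only wells and the 100% control is not disclosed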
TLR9-MyD88 block: blocks human TLR9 binding to MyD88; CHO BLA complementation TLR9-MyD88, CCF4 FRET ratio; AID 504734; inhibition, % at 4.98 µM; hit rate 0.21% among 340,000; Q9NR96+Q99836;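 active means inhibition above the mean over all tested compounds plus 3 SD, cut at about 21% in these data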;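 further: 0% = DMSO only wells and 100% = clavulanate BLA inhibitor control wells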
rCAG RNA binder: binds r(CAG) RNA repeats; r(CAG) RNA repeat, TO-PRO-1 dye displacement fluorescence; inhibition, % at 3 µM; hit rate 1.3% among 370,000; AID 651821;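 active means inhibition above the plate cutoff, the mean of all test compounds on that plate plus 3 SD, cut at about 35% in these data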;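 further: 0% = DMSO alone and 100% = 100 µM mitoxantrone as full dye displacement; higher means more dye released from RNA so lower well fluorescence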
rCAG binder conf: r(CAG) RNA repeat binding, confirmation. inhibition, % at 3 µM. AID 652065. shares compounds with rCAG RNA binder. hit rate 70% among 4,300. TO-PRO-1 dye displacement fluorescence;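 active means inhibition above a per-plate cutoff, the mean inhibition of sample wells plus 3 SD, cut at about 35% in these data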;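 further: loss of TO-PRO-1 fluorescence as compound displaces dye from 1x1 AA loop RNA; 0% = DMSO only wells and 100% = 100 µM mitoxantrone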
DNA CAG counter: disrupts DNA CAG TO-PRO-1 complex, flagging rCAG hits. shares compounds with rCAG RNA binder. d(CAG) DNA oligo TO-PRO-1 dye displacement, fluorescence. inhibition, % at 3 µM. hit rate 94% among 4,300. AID 652068;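 active means inhibition above its plate's cutoff, the mean test-well inhibition plus 3 SD, cut at about 4.8% in these data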;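 further: 0% = DNA dye mix with DMSO and 100% = 100 µM mitoxantrone; hits displace the dye from DNA and so lower well fluorescence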
* marks the source's active call; other numbers are inactive results; x = not tested or not shown.

SMILES	TLR4-MyD88 BLA	PRMT1 inh	NOD2 RIPK2 PPI	ABHD5-PLIN5 inh	TLR9-MyD88 block	rCAG RNA binder	rCAG binder conf	DNA CAG counter
Oc1ccc(Cl)cc1Sc1cc(Cl)ccc1O	x	4	-5	-8	1	38*	43*	12*
C[C@@H]1CN([C@@H](C)CO)C(=O)c2cc(NC(=O)C3CC3)ccc2O[C@@H]1CN(C)C(=O)NC1CCCCC1	x	-4	-12	5	-13	-11	x	x
CN(C)CC1CCC/C(=C\c2ccc(OC(=O)c3ccc(Cl)cc3)cc2)C1=O (stereo not given)	x	0	4	5	-7	8	x	x
COc1ccc(C(=O)Nc2nnc(S(=O)(=O)N(C)Cc3ccccc3)s2)cc1	x	0	-4	-1	1	5	x	x
CC(C)C(N)c1csc(NC(=O)Nc2ccc(OC(F)(F)F)cc2)n1 (stereo not given)	x	-3	-2	-5	x	40*	26	2
COc1ccc(-n2c(O)c(/C=N/NS(=O)(=O)c3cc(C)ccc3C)c3ccccc3c2=O)cc1OC	12	-7	5	-2	17	49*	73*	33*
COc1cc(C=Nn2c(-c3ccc(F)cc3)n[nH]c2=S)ccc1OCc1ccccc1	x	5	x	x	x	50*	53*	17*
Cc1ccc(C)n1NC(=O)c1ccccc1O	-6	-2	-2	-3	-2	36*	22	13*
Cc1cc(NC(=O)CSc2nc(-c3ccccc3)c(C#N)c(=O)[nH]2)no1	-3	1	2	-2	2	16	x	x
Cc1cccc(-c2nnc(SC(C)C(=O)N3CCOCC3)o2)c1 (stereo not given)	x	2	-15	-2	2	-7	x	x
COc1ccccc1NC(=O)/C=C\c1ccco1	x	18	9	19	-4	12	x	x
N#Cc1c(-c2cccs2)nc(SCC(=O)c2cccs2)[nH]c1=O	-3	4	1	5	-10	79*	65*	29*
Cc1c(NC(=O)c2ccccc2NS(=O)(=O)c2ccc(Br)cc2)c(=O)n(-c2ccccc2)n1C	-14	0	-14	2	-1	42*	47*	14*
CCc1ccc2c(CC(=O)NNC(=O)c3ccncc3)coc2c1	x	-3	-4	7	-14	4	x	x
COC(=O)c1sccc1NC(=O)C1CC=CCC1C(=O)O (stereo not given)	2	1	-6	-5	-4	2	x	x
O=S(=O)(Nc1nccs1)c1ccc(NCc2cc(Br)cc(Br)c2O)cc1	x	-4	-8	2	-3	58*	41*	14*
COCCNC(=O)CN(C(=O)CCC(=O)Nc1ccccn1)c1ccc(C)cc1C	x	-1	-12	-6	13	-9	x	x
O=C(CSc1nnc(-c2ccccc2)n1Cc1ccco1)Nc1ccc(S(=O)(=O)N2CCCC2)cc1	-2	8	2	5	11	6	x	x
COc1ccccc1NC(=O)CN(c1ccccc1)S(=O)(=O)c1ccccc1	x	-7	-45	10	-6	3	x	x
Nc1nc(COc2ccc(F)cc2Cl)nc(N2CCCCC2)n1	5	8	-4	0	0	-2	x	x
O=C(N/N=C/c1cc([N+](=O)[O-])ccc1O)NC12CC3CC(CC(C3)C1)C2	-4	2	-4	-5	9	63*	36*	9.5*
COCCN(CCOC)S(=O)(=O)c1ccc(C(=O)Nc2c(C)n(C)n(-c3ccccc3)c2=O)cc1	x	3	-14	-1	4	-4	x	x
C=CCOc1c(Br)cc(/C=N/Nc2ccc(C(=O)O)cc2)cc1OCC	-3	4	-6	-2	-10	83*	66*	26*
O=C1NCCOC(=O)[C@@H](Cc2ccc(F)cc2)C/C=C\C[C@@H]1CC(=O)N(CCO)Cc1ccccc1	x	2	-8	9	-7	-8	x	x
Cc1ccc(S(=O)(=O)NC(=O)c2cc(C)n(-c3cc(S(=O)(=O)N4CCOCC4)ccc3N3CCCC3)c2C)cc1	4	5	5	1	-2	36*	49*	15*
SMILES	TLR4-MyD88 BLA	PRMT1 inh	NOD2 RIPK2 PPI	ABHD5-PLIN5 inh	TLR9-MyD88 block	rCAG RNA binder	rCAG binder conf	DNA CAG counter
Cc1cccc2c(N=NC(=O)c3ccc(NS(=O)(=O)c4cccs4)cc3)c(O)[nH]c12	x	5	4	3	1	42*	72*	30*
CC(=O)Nc1cccc(NC(=O)CCNC(=O)c2ccccc2)c1	x	-2	-2	2	-3	4	x	x
Cc1n[nH]c(=O)c2c(NC(=O)CSc3ccc(F)cc3)oc(C)c12	x	5	8	-7	2	1	x	x
COc1ccc(-c2nn(-c3ccccc3)cc2/C=N/NC(=O)c2cccc(S(=O)(=O)Nc3ccccc3Cl)c2)cc1	17	-3	-7	-2	-11	59*	55*	29*
COc1cc(C2C(C#N)=C(N)Oc3c2ccc2ccccc32)ccc1OCC(=O)Nc1cccc(C)c1 (stereo not given)	-2	3	-2	3	-1	53*	14	11*
Cc1ccccc1S(=O)(=O)N1[C@@H](c2ccc(Cl)cc2)C(C(=O)O)=CC[C@H]1c1ccc(Cl)cc1	x	-1	-33	4	4	80*	80*	40*
O=C(CCCN1C(=O)/C(=C/c2cccs2)SC1=S)Nc1ccc(C(=O)O)cc1	6	8	4	4	x	42*	39*	7.8*
CN1C(=O)CC(N2CCC(c3nc4ccccc4[nH]3)CC2)C1=O (stereo not given)	-1	-4	0	5	-9	3	x	x
CCOc1ccc(-n2c(SCC(=O)Nc3nccs3)nnc2-c2ccoc2C)cc1	x	-2	5	5	-1	-3	x	x
O=C(CCN1C(=O)S/C(=C\c2ccccc2)C1=O)Nc1ccc(O)cc1C(=O)O	x	10	-4	8	-3	46*	33	8.4*
CCN(CC)c1ccc(C(=O)O)cc1	-11	-1	-8	-3	-6	-3	x	x
O=S(=O)(c1ccc(Cl)cc1)N1CCN(C(=S)NCC2CCCO2)CC1 (stereo not given)	x	0	-1	6	-4	-5	x	x
O=C(NCCc1ccc(Cl)cc1)c1cc(-c2ccccn2)nc2ccccc12	x	-1	-6	-6	2	-2	x	x
CCc1nc2c(OCCOc3ccc(F)cc3)cccn2c1N(C=O)Cc1ccccc1	x	-6	5	9	x	0	x	x
O=C(NC(=S)Nc1ccc(S(=O)(=O)Nc2nccs2)cc1)c1ccc(F)c(F)c1	-5	-4	-3	1	-6	63*	40*	12*
